# Data published in ChEMBL document CHEMBL3988442, “University of Dundee, Small-Polar-MMV Screening Library” (2021).
# Among all 48,000 compounds or so, about 13,000 (27%) showed an effect of 50% or more. Some of the results follow.
# System: Wolbachia pipientis
# Experiment: Anti-Wolbachia Cell-Based Screen
# Type: functional
# Design: scale not given: in the data most compounds retested in dose-response had high values
# Conditions: 5 µM
row,SMILES,Percent Effect
1,COCCCNc1nc(CNC(C)=O)cc(-c2ccco2)n1,96.87%
2,O=C(NCCC(=O)N1CCCc2ccccc21)c1c(O)cc(F)cc1F,3.729%
3,CC(=O)N1CC[C@H]2CC(=O)N(C3CCCCC3)CC[C@H]2C1,-3.423%
4,Cc1cnc(NCc2ccc(S(=O)(=O)N(C)C(C)C)cc2)nc1C,-3.312%
5,COc1ccncc1NC(=O)C1(c2ccc(F)cc2)CCC1,-2.782%
6,COc1ccccc1C(C)CNC(=O)c1c(C)nn(C)c1OC (stereo not given),-4.025%
7,Cc1cnc(CN2CCN(c3ccc4nncn4n3)C(C)C2)cn1 (stereo not given),120.6%
8,COCCN1CCC(CN(CC2CCCO2)C(=O)CCC(F)(F)F)CC1 (stereo not given),140.7%
9,CS(=O)(=O)N1CCC(C(=O)N2CCOc3ccccc32)CC1,5.703%
10,CNC(=O)[C@@]12CCC3(CCN(S(=O)(=O)C4CC4)CC3)[C@@H]1CN(C(C)=O)C2,108%
11,O=C(COc1ccccc1)NCC1CCN(Cc2ccsc2)CC1,115.8%
12,COc1ccc(OC2CCN(Cc3ccn(C)c(=O)c3)CC2)cc1,90.95%
13,CCCc1n[nH]c(C2CN(C(=O)c3n[nH]c4ccccc34)CCO2)n1 (stereo not given),103.5%
14,COCCNC(=O)[C@H]1C[C@@H]2CCN(CCc3ccccc3)C[C@@H]2O1.O=C(O)C(F)(F)F,-51.54%
15,COc1cc(C)ccc1OCC(=O)NS(=O)(=O)c1cc(F)ccc1F,4.965%
16,CC(=O)N1CCC2(CC1)CC[C@@]1(C(=O)N(C)C)CN(S(C)(=O)=O)C[C@@H]21,-18.69%
17,Cc1cc(C(=O)O)cc(S(=O)(=O)Nc2ccc3c(c2)OCO3)c1C,13.44%
18,Fc1cnc(N2CCCn3c(nnc3Cn3cccn3)C2)nc1,-21.77%
19,COc1ccc(-c2cnc(CN3CCn4c(C)nnc4C3)o2)cc1,-11.18%
20,CCn1cc(NC(=O)NCCc2ccc3c(c2)OCCO3)cn1,126.5%
21,Fc1ccc(C2(NCc3noc(C4CC4)n3)CCC2)cc1,7.462%
22,O=C(NCCN1CCCCC1)C(c1ccccc1)N1CCCC1 (stereo not given),103.1%
23,c1ccc(CCCN2CC(n3cccn3)C2)cc1,3.552%
24,CCOCCCC(=O)N1CCCC1c1nc(-c2ccccc2F)c[nH]1 (stereo not given),-5.002%
25,Cc1ccccc1C(=O)N1CCOC2(CNCCOC2)C1 (stereo not given),-17.32%

row,SMILES,Percent Effect
1,C[C@@H]1CN(S(=O)(=O)N2CCCC2)CC[C@@]1(O)C1CCOCC1,-9.489%
2,CS(=O)(=O)N1CC[C@H]2C[C@@H](C(=O)N3CCOCC3)O[C@@H]2C1,-11.49%
3,O=C(c1cccnc1O)N1CCC2(CCCO2)CC1,-3.936%
4,CC(C)c1ccc(CNC(C)c2ccc(S(=O)(=O)N(C)C)cc2)cc1 (stereo not given),1.332%
5,O=C(O)C(F)(F)F.O=C1CCCN1Cc1ncn2c1CN(Cc1cccs1)CCC2,-6.025%
6,O=C(c1c[nH]c2ncccc12)N1CCC(COc2ccccc2)CC1,-0.9312%
7,O=C(NCC1CCCCC1)N1C[C@H]2C[C@H](C(=O)N3CCCC3)[C@@H](C1)O2,-1.453%
8,CCN(CC(=O)NC(C)C)S(=O)(=O)N1CCCCCC1,9.147%
9,CCN1CC2(CCN(C(=O)C3CSC(C)(C)C(=O)N3)CC2)CC1=O (stereo not given),-12.94%
10,O=C([C@H]1COC[C@H]2CN(CC3CCC3)C[C@H]21)N1CCOCC1,-17.46%
11,Cc1ccccc1C(=O)NCCC(=O)NS(=O)(=O)c1cccnc1,-14.99%
12,CC(=O)NCCC1CCCCN1S(=O)(=O)c1cccc(F)c1 (stereo not given),85.51%
13,Cn1cc(CN2C[C@@H]3COC[C@]3(C(=O)NCc3ccccn3)C2)cn1.O=C(O)C(F)(F)F.O=C(O)C(F)(F)F,-3.108%
14,Cc1ncsc1CN1CC[C@H]2OCC[C@@]2(C(=O)NC(C)C)C1.O=C(O)C(F)(F)F,3.331%
15,O=C(CC1CCCC1)N1CCCC1c1nc(O)cc(-c2ccccn2)n1 (stereo not given),-10.15%
16,CCOc1ncccc1CNC(=O)N1CCCC1c1cccs1 (stereo not given),-31.15%
17,Cc1ccc2c(c1)C1(CCN(C(=O)C3CC3)CC1)CC2N1CCOCC1.O=C(O)C(F)(F)F (stereo not given),4.954%
18,CC1=N[C@@]2(CC[C@@H]3CN(CC(C)C)C[C@@H]32)C(=O)N1C.O=C(O)C(F)(F)F,8.258%
19,O=C(C1=CCCC1)N1C[C@H](Oc2cccnc2)[C@H]2OCCC[C@H]21,9.91%
20,CN(CCc1ccccn1)[C@@H]1CCN(c2cccc(C#N)n2)C[C@H]1O,16.97%
21,O=C1NCC[C@]12CN(Cc1ccco1)C[C@H]2c1ccccc1,13.69%
22,Cc1nc2ccccc2nc1NCc1cccc(OCC2CCCO2)c1 (stereo not given),113.3%
23,CNC(=O)[C@@]12CCC3(CCN(C(=O)COC)CC3)[C@@H]1CN(S(C)(=O)=O)C2,102.3%
24,Cc1ccc(CN2CCC3(CC(C(=O)NCC4CC4)=NO3)C2)s1 (stereo not given),-2.379%
25,CCN(CC)C(=O)N1CCOCC1c1c(C)nn(C)c1C (stereo not given),7.192%
